NOMO-1 viab = STK33 inhibitor candidate reducing NOMO-1 cell viability | NOMO-1 AML viability, CellTiter-Glo luminescence, 72 h | inhibition, % (no concentration beside the values) | actives 7.5% (n = 37,000); in the data active = inhibition above about 80%; inconclusive = no clear call, values can overlap the other calls
MITF inh = MITF inhibition; actives 0.28% (n = 37,000); TRPM1 promoter luciferase, luminescence, 24 h; inhibition, % (concentration not given with the values); in the data active = inhibition above about 85%; inconclusive = no clear call, values can overlap the other calls; inactive = below about 68%;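 also: human melanocyte line stably carrying TRPM1 promoter luciferase reporter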
PD-1 reversal = reversal of PD-1 mediated T-cell inhibition; primary human CD4 T cells, PD-L1 beads, CellTiter-Glo 96 h; 29,000 tested, under 10 active; activation, % (no concentration beside the values); AID 2316; call rule not given here;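 also: 0% = median vehicle wells and 100% = positive control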
U2OS ROS induce = raises reactive oxygen species in U2OS cancer cells; actives 2% (n = 46,000); ROS induction (% of piperlongumine), % at 10 µM; AID 624156; U2OS ROS induction, H2DCF-DA fluorescence; in the data active = ROS induction above about 79%, passing the limit was not always enough; inconclusive = no clear call, values can overlap the other calls;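 also: 0% = DMSO vehicle median and 100% = reference compound median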
YB-1 expr inh = YB-1 expression inhibition; delta delta Cp (YB-1 minus CDIP) (concentration not given with the values); U2OS, qRT-PCR YB-1 vs CDIP delta delta Cp, 16 h; active compounds read high; zero = DMSO, each unit about twofold; AID 434959; actives 0.37% (n = 30,000);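 active = delta delta Cp rounded down to an integer at or above 3, about 3 SD of DMSO wells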;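 also: higher means less YB-1 transcript or more CDIP transcript relative to DMSO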
* = called active by the depositor. The sample as a whole holds a higher share of hits than the screen did.

Results for Cc1cc(=O)[nH]c(SCCOc2ccccc2C#N)n1 ?
NOMO-1 viab: -17; MITF inh: -90; PD-1 reversal: 0; U2OS ROS induce: 0

Results for COc1ccc(NC(=O)Nc2ccc3c(c2)C(=O)N([C@@H](C)CO)C[C@@H](C)[C@@H](CN(C)Cc2ccc4c(c2)OCO4)O3)cc1 ?
NOMO-1 viab: 9; MITF inh: 11; U2OS ROS induce: -5; YB-1 expr inh: -0.22

What do the screens show for `Cc1ccc2oc(-c3cc(NC(=O)c4ncn[nH]4)ccc3O)nc2c1`?
NOMO-1 viab: 34; MITF inh: -8; PD-1 reversal: 0; U2OS ROS induce: 147*

Results for CNC(=O)Cn1ncc2c3ccccc3n(Cc3ccccc3F)c2c1=O ?
U2OS ROS induce: 37

How did C[C@H](CO)N1C[C@H](C)[C@H](CN(C)Cc2ccc(Oc3ccccc3)cc2)Oc2c(NC(=O)Nc3cccc4ccccc34)cccc2C1=O do in these assays?
NOMO-1 viab: 122*; MITF inh: 15; PD-1 reversal: -11; U2OS ROS induce: 53; YB-1 expr inh: 0.034

What do the screens show for `S=C(NC1CCCCC1)Sc1ccc(Cl)cc1`?
NOMO-1 viab: 122*; MITF inh: 10; PD-1 reversal: -1; U2OS ROS induce: 10; YB-1 expr inh: -1

How did C[C@@H]1CN([C@@H](C)CO)C(=O)c2cc(NC(=O)Cc3cn(C)c4ccccc34)ccc2O[C@H]1CN(C)Cc1ccc(-c2ccccc2)cc1 do in these assays?
NOMO-1 viab: 26; MITF inh: 10; PD-1 reversal: 0; U2OS ROS induce: 6; YB-1 expr inh: 0.11

What do the screens show for `S=C(NC1CCCCC1)N1CCN(Cc2ccc3c(c2)OCO3)CC1`?
U2OS ROS induce: -5

How did CCCCc1nc2sc3c(Cl)ncnc3c2c2c1COC(C)(C)C2 do in these assays?
U2OS ROS induce: 113*

How did CN1C=C(c2ccccc2)N(c2ccccc2)C1 do in these assays?
NOMO-1 viab: 11; MITF inh: -1; PD-1 reversal: 1; U2OS ROS induce: 12; YB-1 expr inh: -0.032

Results for OCCCn1c(-c2ccccc2)cn2c3ccccc3nc12 ?
NOMO-1 viab: -8; MITF inh: 98*

Results for C[C@H](CO)N1C[C@H](C)[C@H](CN(C)Cc2ccncc2)Oc2c(NC(=O)c3nc4ccccc4s3)cccc2C1=O ?
NOMO-1 viab: 88*; MITF inh: 13; PD-1 reversal: -7; U2OS ROS induce: 56; YB-1 expr inh: 0.38

What do the screens show for `C[C@H](CO)N1C[C@H](C)[C@H](CN(C)Cc2ccccc2)Oc2c(NC(=O)c3nc4ccccc4s3)cccc2C1=O`?
NOMO-1 viab: 45; MITF inh: -1; PD-1 reversal: -4; U2OS ROS induce: 22; YB-1 expr inh: 0.36

How did C[C@@H]1O[C@@H](O[C@H]2[C@H](O[C@H]3[C@H](O[C@H]4CC[C@@]5(C)C(CC[C@]6(C)C5CC=C5[C@@H]7CC(C)(C)C[C@@H](O)[C@]7(C)CC[C@]56C)[C@@]4(C)CO)O[C@H](C(=O)O)[C@@H](O)[C@@H]3O)OC[C@H](O)[C@@H]2O)[C@H](O)[C@H](O)[C@H]1O (some centres not stated) do in these assays?
NOMO-1 viab: 18; MITF inh: -7; PD-1 reversal: 0; U2OS ROS induce: -4; YB-1 expr inh: 1.6

How did Cc1ccc(OC(=O)N(C)C[C@@H]2OCc3cn(nn3)CCCC(=O)N([C@H](C)CO)C[C@@H]2C)cc1 do in these assays?
U2OS ROS induce: 2; YB-1 expr inh: -0.4

Results for C[C@H](CO)N1C[C@H](C)[C@@H](CN(C)Cc2ccc(C(F)(F)F)cc2)Oc2ccc(NC(=O)Nc3ccccc3)cc2C1=O ?
NOMO-1 viab: 63; MITF inh: 7; U2OS ROS induce: 6; YB-1 expr inh: 0.097

Results for C[C@H](CO)N1C[C@H](C)[C@@H](CN(C)Cc2ccc(C(F)(F)F)cc2)Oc2c(NC(=O)c3ccc(-c4nccs4)cc3)cccc2C1=O ?
NOMO-1 viab: 115*; MITF inh: 67; PD-1 reversal: -6; U2OS ROS induce: 56; YB-1 expr inh: -17

What do the screens show for `C[C@H]1CN([C@@H](C)CO)C(=O)Cc2cc(NC(=O)Nc3ccc(F)cc3)ccc2O[C@H]1CN(C)S(=O)(=O)c1ccc(Cl)cc1`?
NOMO-1 viab: 114*; MITF inh: 31; PD-1 reversal: -2; U2OS ROS induce: 36; YB-1 expr inh: 0.036

Screening results: PubChem BioAssay, Broad Institute
